# Measured values as given in PubChem BioAssay (NCATS).
# Results filed as inconclusive are left out. Entries that show only a call come without a potency. The source made the active and inactive calls. The call rests on the fitted dose curve; in most records, active means well fitted inhibition curve with a large enough effect; inconclusive means small, poorly fitted or top-dose-only effect; inactive means flat fitted curve, though single readings scatter.
# Target: Ubiquitin carboxyl-terminal hydrolase 1 (Homo sapiens) (UniProt O94782)
# Experiment: Inhibitors of USP1/UAF1: Pilot qHTS (AID 504865); further: nearly all actives have a fitted effect of over 35% in size
# Settings: purified USP1/UAF1, Ub-rhodamine cleavage fluorescence; series mostly up to 114 µM
# Summary of the method: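 1nM USP1/UAF1 + cpd, 15 min RT; start w/ Ub-Rho 150nM final; kinetic FL 480/540 nm, 6 reads q60 s. Buffer 50mM HEPES pH 7.8, 0.5mM EDTA, 1mM TCEP, 0.01% Tween-20, 0.1 mg/ml BSA.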
# Potency means the concentration at half of the fitted maximal effect.
# Ubiquitin carboxyl-terminal hydrolase 1 (Homo sapiens), sequence (O94782 whole entry, looked up): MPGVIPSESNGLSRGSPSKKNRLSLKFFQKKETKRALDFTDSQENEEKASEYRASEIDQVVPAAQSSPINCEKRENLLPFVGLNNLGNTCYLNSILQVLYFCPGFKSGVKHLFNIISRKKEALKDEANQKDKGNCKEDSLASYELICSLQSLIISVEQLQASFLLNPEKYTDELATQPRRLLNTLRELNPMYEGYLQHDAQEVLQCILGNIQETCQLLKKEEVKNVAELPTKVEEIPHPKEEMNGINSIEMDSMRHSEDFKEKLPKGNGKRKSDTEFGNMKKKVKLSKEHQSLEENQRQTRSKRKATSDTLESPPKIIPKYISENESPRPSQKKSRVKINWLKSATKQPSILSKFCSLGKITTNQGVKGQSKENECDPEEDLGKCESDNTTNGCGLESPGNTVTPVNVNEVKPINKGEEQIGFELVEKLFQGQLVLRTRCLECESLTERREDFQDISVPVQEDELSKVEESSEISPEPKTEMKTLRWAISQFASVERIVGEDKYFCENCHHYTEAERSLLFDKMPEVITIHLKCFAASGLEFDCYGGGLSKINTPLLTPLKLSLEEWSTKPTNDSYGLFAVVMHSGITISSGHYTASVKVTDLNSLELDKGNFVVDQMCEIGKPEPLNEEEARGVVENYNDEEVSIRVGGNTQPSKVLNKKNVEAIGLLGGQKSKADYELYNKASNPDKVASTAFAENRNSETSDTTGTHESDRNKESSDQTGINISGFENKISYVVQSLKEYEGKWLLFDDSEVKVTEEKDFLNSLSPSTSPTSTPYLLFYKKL
row,Compound,Potency
1,C=CCN1CCC23c4c5ccc(O)c4O[C@H]2C(=O)CC[C@@]3(O)C1C5 (stereo partly specified),inactive
2,C#CCN[C@H](C)Cc1ccccc1,inactive
3,Cc1sc2ccccc2c1CC1=NCCN1,inactive
4,Ic1ccccc1CNC1C2CCN(CC2)C1C(c1ccccc1)c1ccccc1 (stereo unspecified),inactive
5,COC(=O)N1CCN(C(=O)Cc2ccc(Cl)c(Cl)c2)C(CN2CCCC2)C1 (stereo unspecified),inactive
6,N[C@@H](CCl)C(=O)O,inactive
7,CC(=O)NBr,inactive
8,CCS(=O)(=O)Nc1cccc(C(=C2CCCCC2)c2cnc[nH]2)c1,inactive
9,OCc1cnc[nH]1,inactive
10,NC(Cc1cc(O)c(O)cc1O)C(=O)O (stereo unspecified),14.1 µM (active)
11,CN1CCc2cccc(Cl)c2CC1,inactive
12,NCCCP(=O)(O)O,inactive
13,C[N+](C)(C)CC#CCOC(=O)Nc1cccc(Cl)c1,inactive
14,C[C@H](Cc1ccc2c(c1)OC(C(=O)O)(C(=O)O)O2)NC[C@H](O)c1cccc(Cl)c1,inactive
15,NNC(=O)c1ccc(O)cc1,inactive
16,N[C@@]1(C(=O)O)CC[C@@H](C(=O)O)C1,inactive
17,CC1(C(=O)O)C2CCC(O2)C1(C)C(=O)O (stereo unspecified),inactive
18,NC(=O)COc1c(F)cc(SCCNS(=O)(=O)c2ccccc2)cc1F,inactive

row,Compound,Potency
1,C[Se]C[C@H](N)C(=O)O,inactive
2,CCCN(CCC)CCc1ccc(O)c(O)c1,inactive
3,COc1ccc2[nH]cc(CCN)c2c1,inactive
4,C[C@H](N)CN1CCc2ccc(Br)cc21,inactive
5,NC(N)=NOCC[C@H](N)C(=O)O,inactive
6,CCCN(CCC)[C@@H]1CCc2cccc(O)c2C1,inactive
7,CC(Cc1ccc(OCC(=O)O)cc1)NCC(O)c1cccc(Cl)c1 (stereo unspecified),inactive
8,NNC(N)=O,inactive
9,Nc1ccc(CCN2CCN(c3cccc(C(F)(F)F)c3)CC2)cc1,inactive
10,NC(=O)c1ccc(OCC(O)CN2CC=C(c3ccc(F)cc3)CC2)cc1 (stereo unspecified),inactive
11,NCC(CP(=O)(O)O)c1ccc(Cl)cc1 (stereo unspecified),inactive
12,NCC(O)c1cc(O)c(O)cc1F (stereo unspecified),inactive
13,CC12NC(Cc3ccccc31)c1ccccc12 (stereo unspecified),inactive
14,C=CCN1CC[C@]23c4c5ccc(O)c4O[C@H]2/C(=N/NC(=O)c2ccccc2)CC[C@@]3(O)[C@H]1C5,inactive
15,COc1ccc2[nH]c3c(c2c1)CCNC3,inactive
16,CCOC(=O)c1ncn2c1[C@@H]1CCCN1C(=O)c1cc(OC)ccc1-2,inactive
17,C[N+]1(C)CCN(c2ccccc2)CC1,inactive
18,CN(C(=O)Cc1ccc(Cl)c(Cl)c1)C(CN1CCCC1)c1cccc(OCC(=O)O)c1 (stereo unspecified),inactive
